The list is not random: actives were taken first. Their share in the collection is about 21%.
DT40 TDP1 no CPT: qHTS for Inhibitors of human tyrosyl-DNA phosphodiesterase 1 (TDP1): qHTS in cells in absence of CPT. 420,000 tested, 15% active. DT40 Tdp1-/- hTDP1 cells, no CPT, ATP luminescence, 48 h. Potency, µM (titrated, usually from 46.2 µM), hits mostly inhibitors; further: nearly all actives have a fitted effect of over 55% in size
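Luminescent ATP content (CellTiter-Glo) served as the growth readout. Knockout chicken DT40 cells expressing human TDP1 were exposed to compounds without camptothecin for a minimum 48 hr at 37 °C.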
Gal4-VP16 FLuc: counter-screen for ROR gamma inhibitors: Gal4-VP16 reporter; Potency, µM (titrated, usually from 53.6 µM), actives largely listed as inhibitors; Drosophila S2 Gal4-VP16 UAS-luciferase, luminescence, 20 h; 310,000 tested, 3.5% active;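 further: Gal4-VP16 expression switched on by copper sulfate through the metallothionein promoter; nearly all actives have a fitted effect of over 50% in size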
RORgamma inh: blocks mouse ROR gamma transcriptional activity; P51450; Potency, µM (top dose mostly 53.6 µM), actives largely listed as inhibitors; 310,000 tested, 5.4% active; Drosophila S2 Gal4-RORgamma UAS-luciferase reporter, 20 h; further: nearly all actives have a fitted effect of over 60% in size
Target sequence (P51450 whole entry, looked up, the tested form may be a part): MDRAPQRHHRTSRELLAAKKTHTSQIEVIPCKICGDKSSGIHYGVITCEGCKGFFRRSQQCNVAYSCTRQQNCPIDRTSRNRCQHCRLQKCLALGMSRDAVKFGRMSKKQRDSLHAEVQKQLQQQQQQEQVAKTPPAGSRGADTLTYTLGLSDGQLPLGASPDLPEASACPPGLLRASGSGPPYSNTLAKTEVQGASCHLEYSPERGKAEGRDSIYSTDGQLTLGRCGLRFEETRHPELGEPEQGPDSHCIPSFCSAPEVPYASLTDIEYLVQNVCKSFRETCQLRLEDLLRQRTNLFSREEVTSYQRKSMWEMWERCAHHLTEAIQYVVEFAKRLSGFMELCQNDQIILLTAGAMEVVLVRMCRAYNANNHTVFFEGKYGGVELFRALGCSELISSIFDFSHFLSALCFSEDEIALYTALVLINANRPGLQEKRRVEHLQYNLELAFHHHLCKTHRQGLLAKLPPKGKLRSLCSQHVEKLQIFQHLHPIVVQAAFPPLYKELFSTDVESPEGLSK
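Luminescence from a UAS-regulated Photinus luciferase reporter in stably transfected Drosophila Schneider cells is measured; decreased signal marks ROR gamma inhibition. Fusion expression is induced by 700 uM copper sulfate for 20 hr.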
ELG1 DNA repair: blocks ELG1-dependent DNA repair in HEK293T cells; HEK293T ELG1-luciferase reporter, luminescence, 16 h; DNA damage induced by 5-fluorouridine; Potency, µM (top dose mostly 46.1 µM), usual class: inhibitors; 330,000 tested, 2.3% active; further: nearly all actives have a fitted effect of over 55% in size
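HEK293T cells expressing luciferase-tagged ELG1 (2,000/well) received 5-Fluorouridine plus compound or DMSO for 16 hr at 37 °C. Luciferase was read by ONE-Glo luminescence after 30 min at room temperature.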
IL-1B inflam inh: inflammasome signaling inhibition, IL-1 beta readout | THP-1 LPS/ATP IL-1B secretion, AlphaLISA, 16 h; stronger effect = lower value | activity change, % at 57.5 µM | 360,000 tested, 4.7% active | AID 743279; in the data active means activity change below about -50%; inconclusive means mostly about -30% to -49%
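THP-1 cells pretreated 1 hr with compounds (up to 57.5 uM final), then stimulated with LPS (250 ng/mL final) plus ATP (1.25 mM final); secreted IL-1B measured by AlphaLISA after 16 hr, decreased signal indicating inhibition.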
TDP1 cell CPT: DT40-hTDP1 cell growth loss with CPT; chicken DT40 Tdp1-/-;hTDP1 cells + 20 nM CPT, ATP luminescence, 48 h; 420,000 tested, 12% active; Potency, µM (series often up to 46.2 µM), usual class: inhibitors; further: nearly all actives have a fitted effect of over 55% in size
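Chicken DT40 Tdp1-/- cells complemented with human TDP1, 400 cells/well, exposed to compounds plus 20 nM camptothecin for at least 48 h at 37 C; viability read as ATP content by CellTiter-Glo luminescence.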
Of the large screens only hits and unclear results are named; the others gave an inactive call. Unless noted, the call rests on the fitted dose curve; in most records, active means well fitted curve in the direction sought with a large enough effect; inconclusive means small, poorly fitted or top-dose-only effect, or another doubt; inactive means no such curve, though single readings can be large; an effect the other way counts as inactive or inconclusive.

Cc1[nH]c2ccccc2c1C(=O)CN1CCC(C)CC1	none
COc1ccc(NC(=O)CSc2nc3ccccc3c(=O)n2Cc2cccs2)c(OC)c1	none (no result: DT40 TDP1 no CPT, IL-1B inflam inh, TDP1 cell CPT)
O=C(NN=Cc1cccc([N+](=O)[O-])c1)c1cc(-c2cccnc2)nc2ccccc12	DT40 TDP1 no CPT inconclusive, ELG1 DNA repair 23µM, TDP1 cell CPT inconclusive (no result: Gal4-VP16 FLuc, RORgamma inh)
O=C(NCCN1C(=O)S/C(=C\c2ccccc2Cl)C1=O)C1=COCCO1	DT40 TDP1 no CPT 6.5µM, TDP1 cell CPT 7.3µM (no result: Gal4-VP16 FLuc, RORgamma inh)
CN(C)/C=N/c1ncc(-c2ncc(C(F)(F)F)cc2Cl)cn1	ELG1 DNA repair inconclusive
COc1ccc(C[C@H]2CN3C(=NC[C@@H]3Cc3ccccc3)N2CCNC(=O)CCC2CCCCC2)cc1	DT40 TDP1 no CPT 16µM, RORgamma inh inconclusive, TDP1 cell CPT 13µM
O=C(/C=C/c1ccccc1)OCCCN=C1NS(=O)(=O)c2ccccc21	DT40 TDP1 no CPT inconclusive, ELG1 DNA repair inconclusive
Cc1cc(N/N=C/c2ccc(N(C)C)cc2)c2ccccc2n1	DT40 TDP1 no CPT inconclusive, Gal4-VP16 FLuc inconclusive, RORgamma inh 16µM
COc1ccc2c(-c3ccc(OCCN4CCOCC4)cc3)c(-c3ccccc3OC)sc2c1	DT40 TDP1 no CPT 21µM, TDP1 cell CPT 21µM (no result: Gal4-VP16 FLuc, RORgamma inh)
CC(C)C1Nc2ccc(C(=O)NCCCN3CCOCC3)cc2NC1=O (stereo not drawn)	none
O=C(N/N=C/c1ccccc1)c1cc[n+]([O-])cc1	none
O=C(Nc1cccc(NC(=O)c2cccs2)c1)c1ccc(Br)o1	DT40 TDP1 no CPT 21µM
CCN1C(=O)[C@H]2[C@@H](c3ccc(-c4ccc(C(C)=O)cc4)c(OC)c3)N3CCCC[C@@]3(C(=O)OC)[C@H]2C1=O	DT40 TDP1 no CPT 16µM, TDP1 cell CPT 23µM (no result: Gal4-VP16 FLuc, RORgamma inh)
CC1(c2cccc3ccccc23)OC(=O)c2ccccc21 (stereo not drawn)	DT40 TDP1 no CPT inconclusive, TDP1 cell CPT inconclusive (no result: Gal4-VP16 FLuc, RORgamma inh, ELG1 DNA repair)
O=C(Nc1ccc2c(c1)OCCO2)c1cccc(Br)c1	ELG1 DNA repair inconclusive, IL-1B inflam inh -54
COc1ccc(S(=O)(=O)N2CCN(c3ccc(C)cc3C)CC2)cc1OC	DT40 TDP1 no CPT inconclusive, Gal4-VP16 FLuc inconclusive, RORgamma inh inconclusive, TDP1 cell CPT 20.6µM
Cc1ccc(Nc2nc(-c3ccc(S(=O)(=O)N4CCCC4)cc3)cs2)cc1C	DT40 TDP1 no CPT 20.6µM, IL-1B inflam inh inconclusive, TDP1 cell CPT inconclusive
CCCN1C(=O)/C(=C/c2ccc(OCC(=O)OCC)cc2)NC1=S	RORgamma inh inconclusive
COc1cccc(NC(=O)COC(=O)Cn2c(C)csc2=O)c1	none (no result: Gal4-VP16 FLuc, RORgamma inh)
CCc1ccc(N(CC)C(=O)c2sc3nc4n(c(=O)c3c2C)CCCC4)cc1	DT40 TDP1 no CPT 21µM, TDP1 cell CPT 26µM (no result: Gal4-VP16 FLuc, RORgamma inh, ELG1 DNA repair, IL-1B inflam inh)
CC(C)c1ccc(NC(=O)CSc2nc(=O)n(Cc3ccccn3)c3c2CCC3)cc1	DT40 TDP1 no CPT 18.4µM, TDP1 cell CPT 23.1µM (no result: Gal4-VP16 FLuc, RORgamma inh, ELG1 DNA repair, IL-1B inflam inh)
Cc1nc(-c2ccc(F)cc2)c(CC(=O)N2CCN(S(=O)(=O)c3cccc([N+](=O)[O-])c3)CC2)s1	DT40 TDP1 no CPT inconclusive, ELG1 DNA repair inconclusive, TDP1 cell CPT inconclusive (no result: Gal4-VP16 FLuc, RORgamma inh)
CCCS(=O)(=O)NC(=O)C1(C)CCN(C(=O)c2ccc3ccccc3n2)C1 (stereo not drawn)	none (no result: Gal4-VP16 FLuc, RORgamma inh, ELG1 DNA repair)
Cc1sc2nc(CSc3ccccc3)nc(N3CCC(C(N)=O)CC3)c2c1C	DT40 TDP1 no CPT 21µM, ELG1 DNA repair inconclusive, IL-1B inflam inh -63, TDP1 cell CPT inconclusive
COc1ccc(C2=NOC(C(=O)NCc3ccc(F)cc3)C2)cc1OC (stereo not drawn)	DT40 TDP1 no CPT 5.8µM, TDP1 cell CPT 5.8µM
CCn1cc2nc(SCC(=O)Nc3ccc(OC)cc3OC)n(Cc3ccc(Cl)cc3)c(=O)c2n1	DT40 TDP1 no CPT 18µM, TDP1 cell CPT 21µM (no result: Gal4-VP16 FLuc, RORgamma inh, ELG1 DNA repair, IL-1B inflam inh)

Screening results: PubChem BioAssay, National Center for Advancing Translational Sciences (NCATS)
